Data on 37 molecules can be found in PubChem BioAssay (NCI).

The panel holds about 79,000 compounds, 15% with a hit somewhere; the sample as a whole holds those more often. Unmarked numbers belong to inactive results. The source made the active and inactive calls. Cut-off read from the data, not from the text of the source: active = growth inhibition above about 70%; inactive = the rest.

The nature of test [1]: NCI Yeast Anticancer Drug Screen. Data for the rad50 strain (AID 155).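 Note: 0% = growth of vehicle-only cultures of the same strain.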 To be noted: S. cerevisiae rad50 strain growth inhibition; at 50.0 µM; active compounds read high. The method in brief:
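A DNA repair-deficient yeast mutant serves as the test organism; compound-induced growth inhibition is calculated against vehicle-treated cells.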

Test [2] can be described thus: NCI Yeast Anticancer Drug Screen. Data for the mec2-1 strain (AID 157). To be noted: S. cerevisiae mec2-1 strain, at 50.0 µM, active compounds read high. The method in brief: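 Using mec2-1 yeast: add compound, measure growth, express inhibition versus vehicle-treated cultures.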
A short description of test [3]: NCI Yeast Anticancer Drug Screen. Data for the sgs1 mgt1 strain (AID 161).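 Note: 0% = growth of cultures given vehicle only.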 As to conditions: S. cerevisiae sgs1 mgt1 strain, at 50.0 µM, active compounds read high. The procedure, abridged: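 Yeast cells carrying a defined DNA-repair defect were exposed to test compounds. Growth inhibition was measured relative to vehicle-treated controls.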
The nature of test [4]: NCI Yeast Anticancer Drug Screen. Data for the cln2 rad14 strain (AID 165).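 Note: 0% = growth equal to vehicle treated cultures.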 To be noted: S. cerevisiae cln2 rad14 strain, at 50.0 µM, active compounds read high. The procedure, abridged:
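Yeast strain cln2 rad14, bearing defects in cell cycle control and DNA repair, serves as the test system; values reflect growth inhibition compared with vehicle.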

Test [5] in a line: NCI Yeast Anticancer Drug Screen. Data for the bub3 strain (AID 167). To be noted: S. cerevisiae bub3 mutant strain, at 50.0 µM, active compounds read high. The method in brief:
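Inhibition values come from growth of compound-treated mutant yeast normalised to vehicle-treated controls.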

A short description of test [6]: NCI Yeast Anticancer Drug Screen. Data for the mlh1 rad18 strain (AID 175). As to conditions: S. cerevisiae mlh1 rad18 strain growth inhibition; at 50.0 µM; active compounds read high. The procedure, abridged: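 Steps: expose repair-defective yeast to compound; measure growth; express inhibition against vehicle-treated controls.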

With `Cc1c(Cl)cccc1NC(=O)Oc1ccc(F)cc1Cl`, the growth inhibition in test [1] is -1.4%; in test [2], -3.1%; in test [3] it was -2.3%; in test [4], 7.35%; in test [5], 17.6%; in test [6] it was -4.55%.

Take `CC(C)(C)CC(C)(C)c1ccc(OCCOc2ccc(S(=O)(=O)O)cc2[N+](=O)[O-])cc1`: the growth inhibition is 68.8% in test [1]; 30.9% in test [2]; 71.7% (active) in test [3]; 1.65% in test [4]; -8.85% in test [5]; 37.2% in test [6].

`CC(=O)N1C(Nc2ccccn2)CCN1c1ccccc1` (configuration not stated): the growth inhibition in test [1] was -30.9%; in test [2], -45.3%; in test [3], -21.4%; in test [4] it was 16.6%; in test [5], 7.9%; in test [6] it was -23.2%.

Take `COc1cc(O)c(C(=O)C2Cc3ccccc32)c(OC)c1` (configuration not stated): the growth inhibition in test [1] was -20.6%; in test [2] it was 12.5%; in test [3], 24.1%; in test [4] it was 21.6%; in test [5], 9.1%; in test [6] it was 41.8%.

Turning to `O=c1[nH]c(Sc2ccccc2)nc2ccccc12`, the growth inhibition in test [1] was 15.7%; in test [2], 9.45%; in test [3], 13.1%; in test [4], -58.1%; in test [5], 18.2%; in test [6], 7.25%.

On to `Cc1cc2c(c3ccccc13)C(O)c1ccccc1-2` (configuration not stated), for which the growth inhibition in test [1] was -7.85%; in test [2], 5.95%; in test [3] it was 1.5%; in test [4], -15.4%; in test [5] it was 3.85%; in test [6] it was -9.25%.

Consider `O=C(O)c1cccc(S(=O)(=O)NN2C(=O)CSC2c2ccccc2)c1` (configuration not stated), for which the growth inhibition in test [1] was -22.4%; in test [2], -18.5%; in test [3], 5.55%; in test [4], 4.45%; in test [5], 3.7%; in test [6], -11.3%.

Regarding `COc1ccc(/C=C/C(=O)c2ccc3c(c2)OCO3)cc1OC`, the growth inhibition in test [1] was -15.6%; in test [2], -14.8%; in test [3] it was -45.1%; in test [4], -6.65%; in test [5], -33.7%; in test [6], -23.5%.

Take `O=[N+]([O-])c1ccccc1-c1ccccc1CO`: the growth inhibition is -22% in test [1]; -19.2% in test [2]; -41.4% in test [3]; -23.4% in test [4]; -18.4% in test [5]; -28.9% in test [6].

Consider `CCCCOC(=O)COc1ccc2c(C)c(CCN(CC)CC)c(=O)oc2c1`, for which the growth inhibition in test [1] is -13.1%; in test [2], -34.1%; in test [3] it was 1.25%; in test [4], -7.55%; in test [5], -21.8%; in test [6] it was -2.5%.

Turning to `CCCCOCCC1CCNCC1`, the growth inhibition was -46% in test [1]; -44.1% in test [2]; -51.5% in test [3]; 10.8% in test [4]; -48% in test [5]; -24% in test [6].

Consider `c1ccc2c(c1)nc1n2C2CCC(C2)N1` (configuration not stated), for which the growth inhibition is 4% in test [1]; 10% in test [2]; 18.8% in test [3]; 21.9% in test [4]; 6.15% in test [5]; 15.7% in test [6].

In the case of `N#Cc1ccc(OC(=O)Nc2cccc(Cl)c2Cl)cc1`, the growth inhibition in test [1] was -3.7%; in test [2] it was -25.4%; in test [3], 2.95%; in test [4], 15.7%; in test [5], 0.55%; in test [6], -9.45%.

On to `COc1cc2c3c(c1)[nH]c(=S)n3C(=O)C(c1ccccc1)S2` (configuration not stated), for which the growth inhibition in test [1] is -32.5%; in test [2] it was 5.8%; in test [3] it was -3.5%; in test [4] it was 40.6%; in test [5], 10.1%; in test [6] it was -27.8%.

`CN(C)/N=C1/CCC(C(F)(F)F)(C(F)(F)F)O1`: the growth inhibition in test [1] was 40.1%; in test [2], 31.6%; in test [3], 41.5%; in test [4], 28.9%; in test [5], 5.1%; in test [6] it was -18.4%.

Take `CN1CCN(CCNNCCN2CCCC(O)C2)CC1` (configuration not stated): the growth inhibition in test [1] was 3.2%; in test [2], -1.65%; in test [3], -5.15%; in test [4] it was -6.05%; in test [5] it was -7.25%; in test [6], 10.7%.

As for `NNC(=O)C1=NN(c2ccccc2)C(=O)C1`, the growth inhibition in test [1] was 39.3%; in test [2], 12.8%; in test [3], 33.6%; in test [4], -12.9%; in test [5], 36.8%; in test [6], 42.1%.

For `CCCCOC(=O)c1ccc(NC(=O)Nc2ccc([N+](=O)[O-])cc2OC)cc1`, the growth inhibition in test [1] is -24.2%; in test [2], -11.1%; in test [3], -17.6%; in test [4], 50.7%; in test [5] it was -0.8%; in test [6], 6.05%.

Consider `O=C(Nc1ccccc1)c1nccc2ccccc12`, for which the growth inhibition in test [1] was 1.45%; in test [2], 13%; in test [3], -6.45%; in test [4], -17.1%; in test [5], 9.4%; in test [6], -3.95%.

For `COc1ccc(C2=Nc3c(nc(SC)[nH]c3=O)NC(c3ccccc3)C2)cc1` (configuration not stated), the growth inhibition in test [1] was 9.45%; in test [2] it was 9.3%; in test [3], 19.3%; in test [4], 6.15%; in test [5], 28.3%; in test [6], -3.15%.

`CSc1n[nH]c(-c2cccs2)n1`: the growth inhibition in test [1] is -6.6%; in test [2], -15.7%; in test [3], 19.9%; in test [4] it was -8.3%; in test [5], -6.35%; in test [6], -0.9%.

Regarding `O=C1Cn2c(c3c(nc2=O)CCCC3)N1`, the growth inhibition in test [1] was -31.1%; in test [2], -7.3%; in test [3], -10.3%; in test [4] it was -13.7%; in test [5], -7.95%; in test [6], 2.1%.

Turning to `Cc1cc(C)n2ncnc2n1`, the growth inhibition is 16.9% in test [1]; -22.6% in test [2]; 7.9% in test [3]; 4.15% in test [4]; -5.15% in test [5]; 5.35% in test [6].

In the case of `COc1ccc(C(O)(c2ccccc2C)c2ccccc2OC)cc1` (configuration not stated), the growth inhibition in test [1] is 16.1%; in test [2], -2.4%; in test [3] it was 4.2%; in test [4], -10.8%; in test [5] it was 20.7%; in test [6], 27.9%.

Consider `O=C(O)CCC(=O)Nc1ccc(Cl)cc1`, for which the growth inhibition in test [1] was 8%; in test [2], 5.7%; in test [3], -0.05%; in test [4] it was -16.1%; in test [5], 5.15%; in test [6], 5.55%.

With `CCOC(=O)C/C(C)=C1/N=C(c2ccccc2)OC1=O`, the growth inhibition in test [1] is 28.9%; in test [2], 7.85%; in test [3], 23.2%; in test [4], 14.8%; in test [5], 37%; in test [6], 30.8%.

With `Cc1ccc(N2[C@H]3CCCN3c3ccc(C)cc3[C@@H]2C(F)(F)F)cc1`, the growth inhibition in test [1] was 16.3%; in test [2] it was 0.8%; in test [3] it was 29.5%; in test [4] it was -2.25%; in test [5] it was -15.5%; in test [6], 2%.

For the molecule `Cc1c(Cl)c2ccc(N(C)C)cc2[nH]c1=O`, the growth inhibition in test [1] is -2.9%; in test [2], 0.45%; in test [3] it was -0.1%; in test [4] it was -6.35%; in test [5], 11.2%; in test [6] it was 7.65%.

Consider `CC(C)CCC[C@@H](C)[C@H]1CC[C@H]2[C@@H]3CC[C@H]4OC(=O)CC[C@]4(C)[C@H]3CC[C@]12C`, for which the growth inhibition in test [1] is -19.4%; in test [2], -33.9%; in test [3], -30.4%; in test [4], -2.2%; in test [5], -27.7%; in test [6], -9.85%.

Take `N#C/C(=C1\SC(N=Nc2ccc(Cl)cc2)C(=O)N1c1ccccc1)c1nc2ccccc2[nH]1` (configuration not stated): the growth inhibition in test [1] was 6.6%; in test [2], 6.05%; in test [3], 6.75%; in test [4] it was -40.9%; in test [5] it was 3.05%; in test [6], -5.05%.

As for `C[n+]1c(I)ccc2ccccc21`, the growth inhibition was 35% in test [1]; 36.5% in test [2]; 53.4% in test [3]; 15% in test [4]; 15.9% in test [5]; 36.3% in test [6].

Regarding `COc1cccc2c(SCC(=O)Nc3ccccc3-c3ccccc3NC(=O)CSc3c4ccccc4nc4c(OC)cccc34)c3ccccc3nc12`, the growth inhibition was -2.4% in test [1]; 3.35% in test [2]; -15.8% in test [3]; -36% in test [4]; -2% in test [5]; -28.8% in test [6].

As for `CCC(=O)C1C(=O)CC(=O)C(C)C1c1ccccc1OC` (configuration not stated), the growth inhibition is -14.8% in test [1]; -6.6% in test [2]; 4.5% in test [3]; 38.5% in test [4]; 27.8% in test [5]; 10.4% in test [6].

As to `O=C(O)C(O)(O)C(=O)O`, the growth inhibition was -2.9% in test [1]; -11.2% in test [2]; -12.6% in test [3]; 22.6% in test [4]; 5.8% in test [5]; -4.05% in test [6].

Regarding `CCc1cc(Cc2cc(CC)c(NC(=O)C(=O)CC(=O)c3sc(-c4cccnc4)nc3C)c(CC)c2)cc(CC)c1NC(=O)C(=O)CC(=O)c1sc(-c2cccnc2)nc1C`, the growth inhibition was -26.8% in test [1]; -26.9% in test [2]; -27.8% in test [3]; -0.05% in test [4]; -35.9% in test [5]; -19.8% in test [6].

Regarding `C=CCc1ccc(OC(=O)CC)c(OC)c1`, the growth inhibition was -8.1% in test [1]; -22.4% in test [2]; -16.4% in test [3]; -8.75% in test [4]; -10.8% in test [5]; -9.95% in test [6].

For the molecule `O=C(C[n+]1ccccc1)c1cc2c(c3ccccc13)CCCC2`, the growth inhibition in test [1] was 3.3%; in test [2] it was -3.2%; in test [3], 36.3%; in test [4] it was 20.8%; in test [5] it was -4.6%; in test [6] it was 19.5%.
